Results taken from PubChem BioAssay (NCI).
The panel holds about 83,000 compounds, 20% with a hit somewhere; the sample as a whole holds those more often.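 Single-dose data. Exposure time 48 hours. Values below 10 considered active.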 A number with no mark means an inactive call. Activity calls are given as the source filed them.

Assays:
Experiment in all cases: NCI-60 one-dose screen, 48 h (100 = growth as untreated, 0 = no growth, -100 = all killed)
Conditions in all cases: 10 µM unless noted
SR leukemia = system: SR leukemia
RPMI-8226 leukemia = system: RPMI-8226 leukemia
OVCAR-8 ovarian = system: OVCAR-8 ovarian
OVCAR-5 ovarian = system: OVCAR-5 ovarian
OVCAR-4 ovarian = system: OVCAR-4 ovarian
SK-OV-3 ovarian = system: SK-OV-3 ovarian
IGROV1 ovarian = system: IGROV1 ovarian
OVCAR-3 ovarian = system: OVCAR-3 ovarian
HS 578T breast = system: HS 578T breast
NCI/ADR-RES ovarian = system: NCI/ADR-RES ovarian
T-47D breast = system: T-47D breast
BT-549 breast = system: BT-549 breast
MDA-MB-435 melanoma = system: MDA-MB-435 melanoma
SW-620 colon = system: SW-620 colon
MCF7 breast = system: MCF7 breast
HCT-116 colon = system: HCT-116 colon
HCC-2998 colon = system: HCC-2998 colon
KM12 colon = system: KM12 colon
MDA-MB-468 breast = system: MDA-MB-468 breast

| SMILES | growth (SR leukemia) | growth (RPMI-8226 leukemia) | growth (OVCAR-8 ovarian) | growth (OVCAR-5 ovarian) | growth (OVCAR-4 ovarian) | growth (SK-OV-3 ovarian) | growth (IGROV1 ovarian) | growth (OVCAR-3 ovarian) | growth (HS 578T breast) | growth (NCI/ADR-RES ovarian) | growth (T-47D breast) | growth (BT-549 breast) | growth (MDA-MB-435 melanoma) | growth (SW-620 colon) | growth (MCF7 breast) | growth (HCT-116 colon) | growth (HCC-2998 colon) | growth (KM12 colon) | growth (MDA-MB-468 breast) |
| --- | --- | --- | --- | --- | --- | --- | --- | --- | --- | --- | --- | --- | --- | --- | --- | --- | --- | --- | --- |
| Cn1ncc2c(N)nc(Oc3ccccc3-c3ccccc3)nc21 | -4.14% (active) | 19.4% | 36.2% | 66.8% | 58.3% | 110% | 38.6% | 27.9% | 40.9% | -9.01% (active) | 31.9% | -1.44% (active) | -38.2% (active) | 25.2% | 9.1% (active) | 15.6% | 62.2% | 24% | -24.1% (active) |
| Cn1cc(-c2cc(N)n3nc(-c4c[nH]c5ccc(F)cc45)cc3n2)c2cccnc21 | -11.7% (active) | -30.3% (active) | -59.6% (active) | -81.1% (active) | -30% (active) | -56% (active) | -71.4% (active) | -76.1% (active) | -14.6% (active) | -44.7% (active) | -59.7% (active) | -73.6% (active) | -76.6% (active) | -66.4% (active) | -53.8% (active) | -91.4% (active) | -100% (active) | -66% (active) | -92.9% (active) |
| CC(=O)c1c2c(c3ccc4c5ccccc5ccc4n13)C(=O)c1ccccc1C2=O | 77.4% | 101% | 89.2% | 115% | 85.4% | 97.1% | 84.5% | 108% | 82.2% | 96.3% | 92.5% | 113% | 98.3% | 107% | 58% | 102% | 94.3% | 85.8% | 84.2% |
| COc1ccccc1/C=C/c1cccc(NC(=S)NCCCCN(C)C)c1 | -30.5% (active) | -6.58% (active) | -58.5% (active) | -92.3% (active) | -79.7% (active) | -72.9% (active) | -82.4% (active) | -48.8% (active) | -24.2% (active) | -62.6% (active) | -58.7% (active) | -60.7% (active) | -91.6% (active) | 5.09% (active) | -73.9% (active) | -43.4% (active) | -94.1% (active) | -52.9% (active) | -86% (active) |
| CCC1(OC(=O)c2ccccc2SSCCOC(=O)CCCCC2SCC3NC(=O)NC32)C(=O)OCc2c1cc1n(c2=O)Cc2cc3ccccc3nc2-1 (stereo not given) | 3.84% (active) | 33.1% | 37.4% | 97% | 66% | 46.3% | 75.3% | 72.7% | 82.9% | 24.2% | 33.7% | 49.4% | 70.1% | 51.5% | 26.5% | 53.8% | 78.7% | 79% | -12.1% (active) |
| O=C(NN1C(=O)/C(=C/C=C/c2ccc([N+](=O)[O-])o2)SC1=S)c1ccncc1 | -24.7% (active) | -28.4% (active) | -37.2% (active) | -98.9% (active) | -97.6% (active) | -99% (active) | -94.9% (active) | -100% (active) | -11% (active) | -4.3% (active) | -59.4% (active) | -91.7% (active) | -83.7% (active) | -69.6% (active) | -53.4% (active) | -41.5% (active) | -96.2% (active) | -94.3% (active) | -73.9% (active) |
| CC(C)(C)OC(=O)N1C/C(=C\c2ccc(F)cc2)C(=O)/C(=C/c2ccc(F)cc2)C1 | -11.1% (active) | -15.4% (active) | -68.3% (active) | -81.9% (active) | -9.66% (active) | 0.0941% (active) | -56.8% (active) | -90% (active) | -6.73% (active) | -56.8% (active) | 14.4% | -88.1% (active) | -82.6% (active) | -67.7% (active) | -66.5% (active) | -81.5% (active) | -98% (active) | -90.7% (active) | -82.3% (active) |
| Cc1nn(-c2ccccc2)c2nc(C)n(CC(=O)N/N=C/c3ccccc3O)c(=O)c12 | 54.7% | 29.1% | 22% | 46.6% | 31.2% | 25% | 24.2% | 51.3% | 55.4% | 16.7% | 16.1% | 37.2% | 34.7% | 18.9% | 7.8% (active) | 24.6% | 27.4% | 31% | -23.3% (active) |
| COc1ccc(/C=C/C(=O)c2ccc(S(=O)(=O)NCCNc3nc(N(C)C)nc(N4CCOCC4)n3)cc2)cc1 | 13.8% | 14% | 98.5% | 95.4% | 94.1% | 101% | 98.5% | 100% | 104% | 89.7% | 83.5% | 105% | 81.8% | 68.7% | 11.8% | -9.23% (active) | 116% | 64.8% | 76.3% |
| Cc1ccc(C(=O)Nc2cc(-n3ccnc3)cc(C(F)(F)F)c2)cc1-n1cc(-c2cnc3cccnn23)nn1 | 114% | 85.2% | 103% | 66.6% | 104% | 124% | 104% | 133% | 94.9% | 115% | 113% | 247% | 63.4% | 81.9% | 101% | 55.1% | 86.3% | 80.1% | 121% |
| C[C@@H]1[C@H]2C[C@@H](C[C@H]1NCc1nc3ccccc3n1C1CCCCCC1)C2(C)C | 15.4% | 27.6% | 75.1% | 85.9% | 72.4% | 90.4% | 75.8% | 64.5% | 80.2% | 25.9% | 48% | 72.8% | 73.6% | 49.6% | 28.1% | 23.4% | 37.6% | 68.6% | 2.05% (active) |
| O=C(CSc1nnc(-c2ccc(-c3nc4ccc(Cl)cc4[nH]3)cc2)o1)Nc1ccc(Br)cc1 | 17.1% | 8.9% (active) | -31.8% (active) | 47.5% | 16% | 73% | 53.4% | 9.66% (active) | -0.329% (active) | 15% | 41.4% | -1.46% (active) | 28.6% | 17.9% | 20.4% | 8.26% (active) | 76.9% | 18.9% | 50.8% |
| COc1cc2cc(C(=O)N3C[C@@H](CCl)c4c3cc(OC(=O)N(CCC(=O)N3CCN(C)CC3)[C@H]3CCSSC3)c3ccccc43)[nH]c2c(OC)c1OC | -22.9% (active) | -5.04% (active) | -49.8% (active) | -4.73% (active) | -11.9% (active) | 10.8% | -16.7% (active) | -55.8% (active) | -14.1% (active) | -55.3% (active) | 8.8% (active) | -81.1% (active) | -48.5% (active) | -42.4% (active) | -79.9% (active) | -41.4% (active) | -94.3% (active) | -29% (active) | -91.5% (active) |
| COc1ccc(-c2nc3ccccc3n2CC(=O)N=Nc2c(O)[nH]c3ccc(OC)cc23)cc1 | 0.469% (active) | 52% | 6.22% (active) | 86.8% | 50.8% | 104% | 45.7% | 35.5% | 30.3% | 48% | -72.5% (active) | 20.5% | 26.3% | 48.6% | 58.1% | 1.32% (active) | 114% | 85% | 52.4% |
| COc1ccc2oc(=O)c(-c3csc(N/N=C(\C)c4cc(OC)c(OC)c(OC)c4)n3)cc2c1 | 70.4% | 72.9% | 86.2% | 109% | 86.5% | 172% | 91.2% | 110% | 110% | 77.9% | 65.7% | 39% | 99.2% | 108% | 79.8% | 92.2% | 112% | 87.6% | 79.9% |
